# According to the supplement of paper PMC12067093, “Discovery and optimisation of a covalent ligand for TRIM25 and its application to targeted protein ubiquitination” (Chemical Science, 2025):
# About 21,000 targets were measured; listed, in parts, are those with the largest changes and a random draw of the rest.
# Target: DDX39B_Q13838_165_NCPHIVVGTPGR (UniProt Q13838)
# Assay: probe-labelled cysteine peptide fold change vs DMSO (competition) (log2 fold change); higher = less target engagement (more negative = stronger competition)
# Details: THP-1, incubation time: 4 h
# 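Further: competitive profiling in live THP-1 cells: cysteine peptides tagged with an iodoacetamide desthiobiotin (IA-DTB) probe, intensity after compound treatment relative to DMSO-treated cells.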
# Sequence of UniProt Q13838 (Q13838 whole entry, looked up): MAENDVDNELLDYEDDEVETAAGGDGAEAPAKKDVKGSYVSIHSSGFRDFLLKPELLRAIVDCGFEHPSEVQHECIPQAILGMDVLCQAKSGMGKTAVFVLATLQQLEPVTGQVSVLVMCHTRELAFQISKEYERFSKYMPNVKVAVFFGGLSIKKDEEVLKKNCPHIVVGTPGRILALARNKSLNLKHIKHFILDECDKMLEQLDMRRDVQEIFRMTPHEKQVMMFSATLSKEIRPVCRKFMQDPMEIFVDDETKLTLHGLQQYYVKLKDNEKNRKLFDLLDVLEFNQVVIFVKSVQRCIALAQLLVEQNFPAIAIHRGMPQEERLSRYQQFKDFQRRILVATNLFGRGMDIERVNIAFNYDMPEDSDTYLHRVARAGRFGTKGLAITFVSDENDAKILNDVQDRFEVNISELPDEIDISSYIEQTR
compound,measurement,setting,value
Cc1cc(C(=O)N2CCCN(C(=O)CCl)CC2)ccc1-c1ccccc1 [compound 10],probe-labelled cysteine peptide fold change,10 µM,0.0169
same,probe-labelled cysteine peptide fold change,50 µM,0.0264
